Laboratory results taken from the supplement of paper PMC11732987, “Enantioselective OTUD7B fragment discovery through chemoproteomics screening and high-throughput optimisation” (Communications Chemistry, 2025).
Values without a mark were called inactive.

What was measured:
Assay in all cases: log2 ratio of Biotin-Ahx-Ub-VS probe labelling (fragment/DMSO); higher = less target engagement (more negative = stronger competition), active = hit call of the paper (q ≤ 0.05, log2 ratio ≤ -1)
Settings in all cases: compound concentration: 200 uM; treatment time: 3 h
ALG13 = target: T1, ALG13 (UniProt Q9NP73)
T1 sequence (whole entry): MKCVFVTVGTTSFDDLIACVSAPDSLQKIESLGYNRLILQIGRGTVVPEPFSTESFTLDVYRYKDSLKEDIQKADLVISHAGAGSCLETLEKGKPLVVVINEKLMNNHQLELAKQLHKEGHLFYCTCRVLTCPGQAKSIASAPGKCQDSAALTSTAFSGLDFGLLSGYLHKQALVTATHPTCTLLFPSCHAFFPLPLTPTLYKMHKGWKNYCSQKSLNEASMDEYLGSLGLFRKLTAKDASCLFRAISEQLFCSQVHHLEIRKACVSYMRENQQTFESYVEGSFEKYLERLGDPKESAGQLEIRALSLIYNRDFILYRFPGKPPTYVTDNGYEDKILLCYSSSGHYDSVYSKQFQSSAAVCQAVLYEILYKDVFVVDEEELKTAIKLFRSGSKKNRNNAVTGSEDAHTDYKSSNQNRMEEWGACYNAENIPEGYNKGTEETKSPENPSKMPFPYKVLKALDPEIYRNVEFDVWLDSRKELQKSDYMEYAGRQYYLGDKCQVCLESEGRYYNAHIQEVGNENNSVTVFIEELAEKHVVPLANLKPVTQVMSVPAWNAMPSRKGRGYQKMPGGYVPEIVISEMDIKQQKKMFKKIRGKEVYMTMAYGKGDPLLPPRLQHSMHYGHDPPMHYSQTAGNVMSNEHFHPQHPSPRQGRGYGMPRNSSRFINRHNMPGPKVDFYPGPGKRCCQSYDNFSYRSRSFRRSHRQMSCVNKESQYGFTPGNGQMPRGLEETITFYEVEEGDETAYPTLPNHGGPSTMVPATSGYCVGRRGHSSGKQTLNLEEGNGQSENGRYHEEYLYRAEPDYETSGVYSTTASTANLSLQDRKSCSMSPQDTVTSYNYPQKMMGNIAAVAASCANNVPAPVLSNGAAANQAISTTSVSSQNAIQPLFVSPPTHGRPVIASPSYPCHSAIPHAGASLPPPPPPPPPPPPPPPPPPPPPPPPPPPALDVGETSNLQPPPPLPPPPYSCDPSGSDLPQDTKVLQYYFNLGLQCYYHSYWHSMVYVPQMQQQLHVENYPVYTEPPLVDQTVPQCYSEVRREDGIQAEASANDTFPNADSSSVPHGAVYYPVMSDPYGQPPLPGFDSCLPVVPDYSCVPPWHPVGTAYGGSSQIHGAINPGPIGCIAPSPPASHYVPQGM
How it was run: (§1)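 Global-median-normalised Spectronaut label-free quantities were compared by unpaired t-test, and values are average log2 ratios of fragment over vehicle. Only proteins with ≥2 unique peptides were used. HEK293T lysate (495 µg per sample) was treated in triplicate with fragment at 200 µM or vehicle for 3 h and then with Biotin-Ahx-Ub-VS at 0.5 µM final for 1 h. Labelled DUBs were then NeutrAvidin-enriched, digested with LysC and trypsin, and run by diaPASEF LC-MS/MS.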

ATXN3 = ATXN3 (UniProt P54252)
Sequence of ATXN3 (P54252 whole entry): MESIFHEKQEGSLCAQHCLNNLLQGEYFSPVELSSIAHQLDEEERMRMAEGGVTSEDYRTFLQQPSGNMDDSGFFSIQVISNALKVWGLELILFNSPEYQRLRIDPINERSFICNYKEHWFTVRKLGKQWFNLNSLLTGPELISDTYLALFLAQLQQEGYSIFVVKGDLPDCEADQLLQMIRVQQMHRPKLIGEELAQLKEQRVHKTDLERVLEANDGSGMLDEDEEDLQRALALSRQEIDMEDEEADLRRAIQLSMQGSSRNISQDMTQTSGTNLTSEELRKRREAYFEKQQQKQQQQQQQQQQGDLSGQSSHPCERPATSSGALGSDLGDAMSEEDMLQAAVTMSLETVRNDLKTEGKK
How it was run: as §1

BAP1 = target: T2, BAP1 (UniProt Q92560)
T2 sequence (whole entry): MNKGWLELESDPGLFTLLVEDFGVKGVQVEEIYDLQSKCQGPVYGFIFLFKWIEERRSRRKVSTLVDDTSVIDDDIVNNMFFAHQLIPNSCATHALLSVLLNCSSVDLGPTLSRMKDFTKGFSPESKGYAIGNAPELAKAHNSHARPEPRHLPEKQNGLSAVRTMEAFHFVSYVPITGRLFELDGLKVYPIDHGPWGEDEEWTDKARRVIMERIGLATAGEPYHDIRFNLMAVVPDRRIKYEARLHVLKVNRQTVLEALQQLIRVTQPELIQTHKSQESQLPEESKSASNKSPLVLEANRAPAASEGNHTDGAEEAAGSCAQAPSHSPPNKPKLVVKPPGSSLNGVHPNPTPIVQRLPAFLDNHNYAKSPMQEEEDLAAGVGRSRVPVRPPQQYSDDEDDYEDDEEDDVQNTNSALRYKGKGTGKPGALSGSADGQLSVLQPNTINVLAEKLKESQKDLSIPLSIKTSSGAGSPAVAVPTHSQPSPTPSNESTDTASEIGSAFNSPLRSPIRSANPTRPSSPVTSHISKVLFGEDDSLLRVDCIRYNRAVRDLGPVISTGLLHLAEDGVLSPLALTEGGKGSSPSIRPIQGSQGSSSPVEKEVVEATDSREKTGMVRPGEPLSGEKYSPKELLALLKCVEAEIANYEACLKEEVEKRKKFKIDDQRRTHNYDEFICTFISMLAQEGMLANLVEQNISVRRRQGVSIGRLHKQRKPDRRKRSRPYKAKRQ
How it was run: as §1

EIF3F = EIF3F (UniProt O00303)
Sequence of EIF3F (O00303 whole entry): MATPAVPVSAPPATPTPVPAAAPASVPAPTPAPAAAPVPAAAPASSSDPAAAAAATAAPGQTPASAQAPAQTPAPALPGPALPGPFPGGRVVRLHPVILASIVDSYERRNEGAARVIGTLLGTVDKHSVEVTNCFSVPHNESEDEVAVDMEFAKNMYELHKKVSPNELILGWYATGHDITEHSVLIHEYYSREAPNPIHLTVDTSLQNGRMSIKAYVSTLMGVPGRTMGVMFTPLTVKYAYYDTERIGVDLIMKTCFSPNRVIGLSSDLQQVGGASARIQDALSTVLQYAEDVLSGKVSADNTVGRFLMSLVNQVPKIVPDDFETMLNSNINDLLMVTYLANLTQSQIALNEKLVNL
How it was run: as §1

EIF3H = EIF3H (UniProt O15372)
Sequence of EIF3H (O15372 whole entry): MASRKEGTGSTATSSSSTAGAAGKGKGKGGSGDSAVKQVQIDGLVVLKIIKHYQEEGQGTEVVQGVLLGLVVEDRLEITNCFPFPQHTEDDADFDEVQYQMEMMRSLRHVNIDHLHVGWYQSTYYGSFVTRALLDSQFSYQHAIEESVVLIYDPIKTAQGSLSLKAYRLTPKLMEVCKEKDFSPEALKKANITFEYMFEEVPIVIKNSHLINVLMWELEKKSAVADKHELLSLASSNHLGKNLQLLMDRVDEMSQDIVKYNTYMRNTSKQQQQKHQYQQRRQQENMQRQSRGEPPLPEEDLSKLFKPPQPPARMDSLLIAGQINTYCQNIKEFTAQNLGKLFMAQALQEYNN
How it was run: as §1

FAM105A = target: T3, FAM105A (UniProt Q9NUU6)
T3 sequence (whole entry): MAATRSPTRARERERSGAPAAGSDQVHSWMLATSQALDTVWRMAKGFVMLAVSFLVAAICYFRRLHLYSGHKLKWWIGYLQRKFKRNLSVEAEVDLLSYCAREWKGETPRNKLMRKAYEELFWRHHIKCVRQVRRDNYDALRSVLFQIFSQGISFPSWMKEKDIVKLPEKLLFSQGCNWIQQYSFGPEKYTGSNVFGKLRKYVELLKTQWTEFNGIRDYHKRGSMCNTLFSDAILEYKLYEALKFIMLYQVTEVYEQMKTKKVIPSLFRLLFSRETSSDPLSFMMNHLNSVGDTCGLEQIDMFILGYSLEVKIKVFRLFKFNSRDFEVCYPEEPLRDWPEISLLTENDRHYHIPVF
How it was run: as §1

OTUB1 = OTUB1 (UniProt Q96FW1)
Sequence of OTUB1 (Q96FW1 whole entry): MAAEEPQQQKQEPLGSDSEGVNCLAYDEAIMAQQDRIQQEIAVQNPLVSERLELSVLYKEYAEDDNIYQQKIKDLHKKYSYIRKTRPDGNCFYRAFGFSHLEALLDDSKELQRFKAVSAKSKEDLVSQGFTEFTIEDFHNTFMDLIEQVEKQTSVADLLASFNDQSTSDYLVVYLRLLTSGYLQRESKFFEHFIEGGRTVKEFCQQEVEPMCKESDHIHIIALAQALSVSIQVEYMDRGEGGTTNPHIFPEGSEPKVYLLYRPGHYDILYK
How it was run: as §1

OTUD4 = target: T4, OTUD4 (UniProt Q01804)
T4 sequence (whole entry): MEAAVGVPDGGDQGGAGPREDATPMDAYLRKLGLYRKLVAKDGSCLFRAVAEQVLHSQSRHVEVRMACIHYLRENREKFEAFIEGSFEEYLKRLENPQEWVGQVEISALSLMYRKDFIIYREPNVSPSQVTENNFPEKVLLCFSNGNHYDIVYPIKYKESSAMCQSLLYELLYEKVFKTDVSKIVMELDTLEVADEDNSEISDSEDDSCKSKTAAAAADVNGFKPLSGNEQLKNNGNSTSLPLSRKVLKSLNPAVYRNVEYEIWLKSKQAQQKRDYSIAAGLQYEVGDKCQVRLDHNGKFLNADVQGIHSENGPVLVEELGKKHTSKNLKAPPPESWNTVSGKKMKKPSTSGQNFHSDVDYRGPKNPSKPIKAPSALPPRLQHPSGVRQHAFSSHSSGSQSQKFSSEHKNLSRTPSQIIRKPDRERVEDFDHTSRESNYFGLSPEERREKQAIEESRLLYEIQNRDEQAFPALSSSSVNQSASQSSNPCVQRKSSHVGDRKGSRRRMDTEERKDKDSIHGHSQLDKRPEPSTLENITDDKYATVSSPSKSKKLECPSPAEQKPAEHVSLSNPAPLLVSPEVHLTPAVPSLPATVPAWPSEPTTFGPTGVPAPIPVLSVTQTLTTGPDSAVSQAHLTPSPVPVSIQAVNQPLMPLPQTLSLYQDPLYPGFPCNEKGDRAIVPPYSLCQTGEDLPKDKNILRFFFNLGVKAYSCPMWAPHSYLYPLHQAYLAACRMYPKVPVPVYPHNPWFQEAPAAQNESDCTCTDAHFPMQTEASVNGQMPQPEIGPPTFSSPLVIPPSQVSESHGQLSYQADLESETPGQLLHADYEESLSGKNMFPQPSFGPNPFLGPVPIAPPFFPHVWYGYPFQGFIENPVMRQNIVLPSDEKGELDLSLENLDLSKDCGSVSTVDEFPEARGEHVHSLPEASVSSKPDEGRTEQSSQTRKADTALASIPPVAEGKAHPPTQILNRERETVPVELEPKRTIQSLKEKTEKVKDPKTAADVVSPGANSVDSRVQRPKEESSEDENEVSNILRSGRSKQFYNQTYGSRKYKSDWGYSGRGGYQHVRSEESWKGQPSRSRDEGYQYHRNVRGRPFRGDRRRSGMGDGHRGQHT
How it was run: as §1

OTUD5 = target: T5, OTUD5 (UniProt Q96G74)
T5 sequence (whole entry): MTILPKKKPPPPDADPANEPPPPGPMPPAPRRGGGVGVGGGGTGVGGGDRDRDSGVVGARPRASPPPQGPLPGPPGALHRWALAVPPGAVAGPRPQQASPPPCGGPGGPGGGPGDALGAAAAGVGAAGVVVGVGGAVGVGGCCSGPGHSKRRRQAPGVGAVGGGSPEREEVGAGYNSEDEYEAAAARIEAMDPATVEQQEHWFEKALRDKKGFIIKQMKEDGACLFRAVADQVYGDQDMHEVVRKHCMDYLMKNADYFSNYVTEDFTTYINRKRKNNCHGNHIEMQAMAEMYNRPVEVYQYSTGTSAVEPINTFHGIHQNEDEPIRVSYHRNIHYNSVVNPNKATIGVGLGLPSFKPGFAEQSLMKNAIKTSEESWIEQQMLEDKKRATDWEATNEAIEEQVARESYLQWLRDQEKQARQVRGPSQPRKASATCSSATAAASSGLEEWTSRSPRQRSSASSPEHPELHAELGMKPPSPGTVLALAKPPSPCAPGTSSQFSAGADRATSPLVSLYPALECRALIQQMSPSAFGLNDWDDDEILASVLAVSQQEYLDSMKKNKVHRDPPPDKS
How it was run: as §1

## Cc1ccccc1CN(C)C(=O)CCl
ALG13
  log2 ratio of Biotin-Ahx-Ub-VS probe labelling: -0.539
ATXN3
  log2 ratio of Biotin-Ahx-Ub-VS probe labelling: -1.13 (active)
BAP1
  log2 ratio of Biotin-Ahx-Ub-VS probe labelling: -2.27 (active)
EIF3F
  log2 ratio of Biotin-Ahx-Ub-VS probe labelling: -0.115
EIF3H
  log2 ratio of Biotin-Ahx-Ub-VS probe labelling: 0.207
FAM105A
  log2 ratio of Biotin-Ahx-Ub-VS probe labelling: -0.463
OTUB1
  log2 ratio of Biotin-Ahx-Ub-VS probe labelling: -0.437
OTUD4
  log2 ratio of Biotin-Ahx-Ub-VS probe labelling: -0.914
OTUD5
  log2 ratio of Biotin-Ahx-Ub-VS probe labelling: -1.15 (active)
